Experimental findings from PubChem BioAssay AID2013 (Sanford-Burnham Center for Chemical Genomics, 2009) are described below.

Hit rate of the full screen: of about 290,000 compounds, about 370 (0.13%) were called active. The entries come from a sample that favours actives as a whole. Potency and affinity values are given separately. A number with no mark means an inactive call.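 The calls were made as follows: active = spots per cell inhibited over 60%, with over 100 cells counted and total cytoplasm intensity under 500,000; inconclusive = wells with under 100 cells, flagged as likely toxic; inactive = the rest.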

Chain of G-protein coupled receptor 55 (Homo sapiens) (Q9Y2T6 whole entry, looked up): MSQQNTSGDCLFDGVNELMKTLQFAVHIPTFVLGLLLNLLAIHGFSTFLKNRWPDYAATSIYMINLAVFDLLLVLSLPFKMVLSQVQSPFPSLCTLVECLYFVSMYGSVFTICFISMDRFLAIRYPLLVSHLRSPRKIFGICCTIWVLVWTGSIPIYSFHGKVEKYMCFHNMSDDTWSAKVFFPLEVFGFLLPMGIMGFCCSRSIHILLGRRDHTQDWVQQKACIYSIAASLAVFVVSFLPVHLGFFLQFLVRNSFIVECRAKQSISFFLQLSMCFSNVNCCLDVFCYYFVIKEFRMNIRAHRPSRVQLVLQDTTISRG

The assay concerns the target G-protein coupled receptor 55 (Homo sapiens) (UniProt Q9Y2T6). In words: inhibition of LPI-stimulated GPR55 beta-arrestin translocation – imaging, U2OS, beta-arrestin-GFP, LPI agonist, primary screen (AID 2013).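 Also: U2OS cells stably carrying GPR55 and arrestin-GFP stimulated by 5 µM LPI near EC80; imaged beta-arrestin-GFP aggregate spots per cell after agonist stimulation; plate controls were LPI-stimulated DMSO wells for no effect and DMSO wells without LPI for full effect.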 The note with it: LPI antagonism, at 10 µM, stronger effect = higher value.
Turning to `Cc1cc(C)nc(NNC(=O)NC2CCCCC2)n1`, the inhibition was -10.6%.

On to `Cc1ccc(/C=N/NC(=O)c2nnn(-c3nonc3N)c2C(C)C)s1`, for which the inhibition is 4%.

Consider `Cc1ccc(C(C)C)c(OCC(=O)Nc2cccc(S(=O)(=O)NC3=NCCCCC3)c2)c1`, for which the inhibition is -2.2%.

Regarding `COC(=O)c1c(NC(NC(=O)C(C)C)C(Cl)(Cl)Cl)sc2c1CCCC2` (centres undefined), the inhibition is 76.3% (active).

On to `COc1ccc(-c2sc(Nc3ccccc3)n[n+]2-c2ccc(F)cc2)c(OC)c1OC`, for which the inhibition was 30%.

For the compound `COc1cc(OC)cc(C(=O)N2CCN(C(=O)c3cccs3)CC2)c1`, the inhibition is -11.9%.

Take `CC(C)c1ccc(C2CC(=O)c3cnc(NC(=O)c4ccco4)nc3C2)cc1` (centres undefined): the inhibition was 6.3%.

Consider `Clc1cccc(-c2cc3nc4c(c(N5CCN(c6cnccn6)CC5)n3n2)CCCC4)c1`, for which the inhibition is -5.5%.

For the compound `c1ccc2c(c1)OCC(c1csc3ncnc(N4CCOCC4)c13)O2` (centres undefined), the inhibition was 18.5%.

On to `N#Cc1c(Cl)nc(SCc2ccccc2)nc1-c1ccccc1`, for which the inhibition is -1.5%.

As for `NC(=O)c1cc(-c2ccccc2)nc(N2CCCCCC2)n1`, the inhibition is -8.5%.

In the case of `N=c1n(Cc2ccccc2)c2ccccc2n1CC(O)COc1ccccc1` (centres undefined), the inhibition is 50.2%.

`CCCCC1(Cc2ccc([N+](=O)[O-])cc2)C(=O)N(c2ccccc2)N(c2ccccc2)C1=O`: the inhibition is 51.2%.

With `O=C(c1ccco1)N(CCCN1CCOCC1)c1nc(-c2ccc(F)cc2)cs1`, the inhibition is 28.3%.

In the case of `O=C(NC(NC(=S)Nc1ccccc1C(=O)O)C(Cl)(Cl)Cl)c1ccco1` (centres undefined), the inhibition was 15.9%.

Regarding `COC(=O)C1=CN(C(C)C)C=C(C(=O)OC)C1c1cc(Br)c(OC)c(OC)c1`, the inhibition is 0.5%.

As for `CC(=O)N1c2ccccc2CCc2ccc(N)cc21`, the inhibition was 8%.

Consider `Cc1ccc(-c2noc(CSc3nnc(Cc4cccs4)n3-c3ccccc3)n2)cc1`, for which the inhibition is 16.9%.

Take `COC(=O)C1=C(C)N(Cc2ccc(OC)cc2)C(=O)/C1=C\c1ccco1`: the inhibition was 0.4%.

Turning to `[N-]=[N+]=NC[C@H](c1ccccc1)N1CCN(Cc2ccccc2)CCC1=O`, the inhibition is 9.8%.

Regarding `COc1ccc(N2CCN(CC(=O)NCc3ccc(Cl)cc3)CC2)cc1`, the inhibition is -5.1%.

Regarding `CCC(=O)N1c2ccc(S(=O)(=O)NCCc3ccc(OC)c(OC)c3)cc2CC1C` (centres undefined), the inhibition is -31.8%.

Turning to `COc1ccc(C(=O)NCC2(c3ccc(OC)c(OC)c3)CCCC2)c(OC)c1`, the inhibition was -8.5%.

Turning to `O=C(Nc1ccccc1)c1ccccc1Oc1ccc(C(F)(F)F)cc1[N+](=O)[O-]`, the inhibition was 5.3%.
